# aSyn UTR inh – 5' untranslated region of α-synuclein, MLPCN primary screen; AID 1813; 0.82% of 300,000 active; inhibition, % (tested at 7.5 µM); alpha-synuclein 5'UTR reporter, inhibitor activity; in the data active = inhibition above about 60%;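 also: H4 neuroglioblastoma cells stably carrying SNCA 5'UTR luciferase fusion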
# ANO1 activ – activators or potentiators of mouse TMEM16A chloride channel | Q8BHY3 | HEK293 TMEM16A/YFP-H148Q/I152L, iodide quench fluorescence; stronger effect = lower value | B-score at 10 µM | 0.3% of 340,000 active | AID 623877;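 active = fluorescence-ratio B-score plate-corrected deviation score at least 3 library SD below zero, with starting fluorescence score within 5 deviations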;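 also: channel opened by trigger with iodide after compound preincubation; score built on the fluorescence ratio of max minus min over baseline; more negative score means more quench and so TMEM16A activation or potentiation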
# KLF5 inhibitor – inhibitors of KLF5 expression; DLD-1 KLF5 promoter-luciferase reporter, luminescence; 0.23% of 290,000 active; inhibition, % at 5 µM;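 active = inhibition above a per-plate limit of that plate's mean compound inhibition plus 3 SD, cut at about 60% in these data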;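 also: higher means less KLF5 promoter-driven luciferase light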
# 697 NFkB inh – inhibitors of the PMA/ionomycin-induced NF-kB reporter in 697 B cells; 697 B-cell NF-kB luciferase reporter, 16 h; inhibition, % at 4 µM; 0.33% of 330,000 active; AID 435022; in the data active = inhibition above about 35%
# Jurkat NFkB inh – inhibitors of the PMA/ionomycin-induced NF-kB reporter in Jurkat cells; AID 435003; PMA/ionomycin-induced NF-kB luciferase reporter, luminescence; inhibition, % at 4 µM; 0.53% of 330,000 active; in the data active = inhibition above about 50%
# TMEM16A inh – inhibitors of mouse TMEM16A calcium-activated chloride channel; normalized B-score (activity score, 25-100; higher = stronger inhibition) at 10 µM; HEK293 TMEM16A/YFP iodide influx fluorescence, ionomycin; 1.2% of 310,000 active; Q8BHY3; AID 588511;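 active = ratio plate-corrected score three or more library SD toward inhibition, starting fluorescence score within five deviations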;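 also: score derived from kinetic fluorescence span divided by baseline fluorescence per well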
# TMEM16A reconf – TMEM16A (mouse) chloride channel inhibition, re-confirmation; shares compounds with TMEM16A inh; HEK293 TMEM16A/YFP-H148Q, iodide quench fluorescence; ionomycin added to raise cell calcium; inhibition, % at 10 µM; 39% of 2,300 active; AID 652189;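 active = mean duplicate percent inhibition, scaled so buffer wells are 0 and the reference blocker 100, over three buffer SD above buffer mean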
# HEK293 Ca mobil – calcium mobilization counter-screen hit for TMEM16A inhibitor series | calcium response (% of ionomycin), % at 10 µM | shares compounds with TMEM16A inh | AID 652231 | TMEM16A/YFP HEK293, Fluo4 calcium mobilization | 2% of 2,300 active;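 active = duplicate-averaged calcium signal over 20% of the ionomycin maximum, relative to buffer baseline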;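 also: each well's signal is peak minus trough fluorescence divided by its pre-addition baseline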
# YFP-HEK293 quench – parental YFP-HEK293 iodide quench counter-screen activity; YFP ratio F(max-min)/F0 at 10 µM; shares compounds with TMEM16A inh; ionomycin; 2,300 tested, under 10 active;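 active = yellow fluorescent protein signal ratio exceeding the buffer control mean by over 5 SD of those controls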;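 also: ratio is mean of duplicate wells from kinetic YFP trace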
# ClC-1 rat inh – rat ClC-1 inhibition, TMEM16A specificity screen. shares compounds with TMEM16A inh. CHO ClC-1-YFP, iodide influx fluorescence quench; iodide control reads 0, buffer control 100. ratio percent, % at 10 µM. 2,300 tested, under 10 active;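 active = duplicate-mean ratio percent above the mean of iodide-only control wells, which defines zero, plus 5 of their SD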;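 also: higher percent means stronger block of ClC-1 iodide influx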
# Numbers stand for hits; . = inactive; / = no result given. Only some compounds are listed: those with a hit (about 2.5% of all), similar ones and a draw of the others.
SMILES,aSyn UTR inh,ANO1 activ,KLF5 inhibitor,697 NFkB inh,Jurkat NFkB inh,TMEM16A inh,TMEM16A reconf,HEK293 Ca mobil,YFP-HEK293 quench,ClC-1 rat inh
COC(=O)c1ccc(COc2ccc(CNCc3ccc(Cl)cc3)cc2)cc1,.,/,.,.,.,.,/,/,/,/
CCCOC(=O)c1ccc(NS(=O)(=O)c2cccs2)cc1,.,.,.,.,.,25,.,.,.,.
CCOC(=O)c1c(C)[nH]c(C(=O)OC/C(O)=C(\C#N)c2nc3ccccc3[nH]2)c1C,/,-7.5,.,.,.,100,.,.,.,.
N#Cc1c(/N=C/c2ccc(Br)s2)sc2c1CCC2,/,.,.,/,/,/,/,/,/,/
CC(C)c1nnc(NC(=O)CCC(=O)NC2CCCCCC2)s1,.,.,.,.,.,.,/,/,/,/
COc1ccc(COC(=O)c2ccc(Cl)c(S(=O)(=O)N3CC(C)OC(C)C3)c2)cc1 (configuration not stated),.,.,/,.,.,25,16%,.,.,.
Cc1ccc(S(=O)(=O)N2CCOCC2)cc1NC(=O)CSc1nnc(NC2CC2)s1,/,.,/,.,.,/,/,/,/,/
COc1ccccc1N1CCN(c2ncnc3c2oc2ccccc23)CC1,.,.,.,.,.,100,.,.,.,.
CCC1CCCCN1S(=O)(=O)c1ccc(NC(=O)c2ccncc2)cc1 (configuration not stated),.,.,.,.,.,25,22.0%,.,.,.
Cc1ccc(-n2c(SCC(N)=O)nc3c(c2=O)C2(CCCC2)Cc2ccccc2-3)cc1,.,.,.,.,.,25,39.0%,.,.,.
Cc1sc2nc(CSC(C)C(=O)Nc3ccc(C#N)cc3)[nH]c(=O)c2c1C (configuration not stated),.,.,/,.,.,25,.,23%,.,.
C(=C\c1ccccc1)/CN1CCN(c2ncnc3c2oc2ccccc23)CC1,.,.,.,.,.,100,34%,.,.,.
O=C(CCl)NCc1c(Cl)cccc1-n1cccc1,.,.,.,.,.,25,.,.,.,.
Cc1ccc2[nH]c3c(N4CCc5ccccc5C4)ncnc3c2c1,.,.,.,.,.,25,30%,.,.,.
Clc1ccc2[nH]c3c(N4CCC5(CC4)OCCO5)ncnc3c2c1,.,/,.,.,.,100,44%,.,.,.
CCOC(=O)N1CCC(NC(=O)C2CCCN(Cc3nc(-c4cccc(C)c4)oc3C)C2)CC1 (configuration not stated),.,.,.,.,.,25,.,.,.,.
CN(Cc1ccccc1)C(=O)CSc1n[nH]c(N)n1,.,.,.,.,.,.,/,/,/,/
Cc1ccc(CSc2nnc(-c3ccc(NS(=O)(=O)c4ccccc4)cc3)o2)cc1,.,.,.,.,.,.,/,/,/,/
CC(=O)Nc1ccc(NC(=O)C2CCCCN2S(=O)(=O)c2ccc(C(C)(C)C)cc2)cc1 (configuration not stated),.,.,.,.,.,.,/,/,/,/
CCn1c(SCC(=O)c2[nH]c(C)c(C(C)=O)c2C)nnc1-c1cccs1,.,.,.,.,.,25,40%,.,.,.
c1ccc(Oc2ccccn2)cc1,/,.,/,/,/,/,/,/,/,/
O=C1NC(=O)c2c(Br)c(Br)c(Br)c(Br)c21,/,.,/,/,/,/,/,/,/,/
CN(Nc1cccc(Cl)c1)c1cccc(Cl)c1,/,.,/,/,/,/,/,/,/,/
CCOC(=O)Nc1ccc(C(=O)c2ccncc2)cc1,.,.,.,.,.,.,/,/,/,/
O=C(Cn1nnc(-c2ccccc2)n1)Nc1cccc(S(=O)(=O)N2CCOCC2)c1,.,.,/,.,.,.,/,/,/,/
SMILES,aSyn UTR inh,ANO1 activ,KLF5 inhibitor,697 NFkB inh,Jurkat NFkB inh,TMEM16A inh,TMEM16A reconf,HEK293 Ca mobil,YFP-HEK293 quench,ClC-1 rat inh
CC(C)C(c1nnnn1C1CCCCC1)N1CCN(c2ncccn2)CC1 (configuration not stated),.,.,.,.,.,100,.,.,.,.
CC1CCCC(NC(=O)COC(=O)[C@@H](NC(=O)c2ccccc2Cl)C(C)C)C1C (some centres not stated),/,.,/,.,.,/,/,/,/,/
O=C(Nc1ccc(N2CCN(c3ncccc3C(F)(F)F)CC2)nc1)c1cccs1,.,.,.,.,.,25,31%,.,.,.
Brc1ccc2[nH]c3c(N4CCc5ccccc5C4)ncnc3c2c1,.,/,.,.,.,.,/,/,/,/
O=C(CSc1nc2ncc(Br)cc2[nH]1)Nc1ccccc1-c1ccccc1,.,.,.,.,.,100,.,.,.,.
COC(=O)C1=CN(Cc2ccccc2)C=C(C(=O)OC)C1c1cc(F)ccc1F,.,.,.,.,.,.,.,.,.,.
O=S(=O)(c1ccc2c(c1)OCCO2)N1CCC(O)(c2ccc(Cl)cc2)CC1,.,.,.,.,.,100,.,.,.,.
Cc1c(Cl)c(C(=O)NC2C3CC4CC(C3)CC2C4)nn1C (configuration not stated),.,.,.,.,.,100,.,.,.,.
COc1ccc(N/C=C\C(=O)c2ccc3ccccc3c2)cc1,.,.,.,.,.,.,/,/,/,/
c1ccc2c(c1)[nH]c1c(N3CCSCC3)ncnc12,/,.,.,.,.,25,28%,.,.,.
O=S(=O)(Cc1ccccc1)C(CCCc1ccccc1)S(=O)(=O)Cc1ccccc1,/,.,/,/,/,/,/,/,/,/
O=C(CCN1C(=O)/C(=C/c2ccco2)SC1=S)Nc1ccc(O)cc1C(=O)O,.,.,.,.,.,.,.,.,.,.
c1ccc2[nH]c(CN3CCN(c4ncnc5c4oc4ccccc45)CC3)nc2c1,/,.,.,.,.,.,/,/,/,/
Nc1cc(S(=O)(=O)N2CCCCC2)ccc1Oc1ccccc1,.,.,.,.,.,25,16.5%,.,.,.
Fc1ccc(N2CCN(c3nc(-c4ccco4)cc(C(F)(F)F)n3)CC2)cc1,.,.,.,.,.,.,/,/,/,/
COc1cccc(OC)c1C(=O)Nc1ccccc1C(=O)N1CCOCC1,.,.,.,.,.,100,.,.,.,.
O=C(CSc1nc2ccccc2s1)Nc1ccc(N2CCOCC2)c(Cl)c1,.,.,.,.,.,100,.,.,.,.
COC(=O)[C@]1(C)N[C@H](CN(C)C(=O)COc2ccccc2)[C@@H]2C(=O)N(C)C(=O)[C@@H]21,/,/,/,.,.,/,/,/,/,/
Cc1noc(C)c1NC(=O)N(C)C[C@H]1Oc2ccc(NC(=O)Nc3ccccc3)cc2C(=O)N([C@H](C)CO)C[C@@H]1C,/,.,/,.,.,/,/,/,/,/

# Bioassay records (PubChem BioAssay)
